Only some compounds are listed: those with a hit (about 3.2% of all), similar ones and a draw of the others.
LmPK inhibitor – LmPK (Leishmania mexicana) enzyme inhibition | Q27686 | purified LmPK, Kinase-Glo ATP luminescence, 1 h | Potency, µM (titrated, usually from 57.5 µM), for inactives: top-dose activity change, negative = inhibition, hits mostly inhibitors | hit rate 0.37% among 290,000 | AID 1721
Target sequence (Q27686 whole entry, looked up): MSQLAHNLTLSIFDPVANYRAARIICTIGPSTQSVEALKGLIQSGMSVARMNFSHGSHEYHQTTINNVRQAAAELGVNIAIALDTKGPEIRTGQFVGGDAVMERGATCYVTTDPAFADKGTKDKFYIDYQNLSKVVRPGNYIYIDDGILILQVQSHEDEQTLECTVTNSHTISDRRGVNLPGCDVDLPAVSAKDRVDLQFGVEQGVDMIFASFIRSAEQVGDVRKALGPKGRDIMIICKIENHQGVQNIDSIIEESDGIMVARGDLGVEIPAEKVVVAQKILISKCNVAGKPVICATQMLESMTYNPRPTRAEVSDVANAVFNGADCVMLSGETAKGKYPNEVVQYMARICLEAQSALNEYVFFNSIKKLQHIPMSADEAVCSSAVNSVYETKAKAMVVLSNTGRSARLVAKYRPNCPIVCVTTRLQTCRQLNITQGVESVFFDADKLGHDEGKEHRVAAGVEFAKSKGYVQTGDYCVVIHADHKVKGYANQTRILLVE
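Purified LmPK (0.1 nM) with 0.5 mM PEP and 0.1 mM ADP in imidazole buffer pH 7.2 with MgCl2/KCl, 1 h at room temperature. ATP formed was read by luciferase luminescence and normalized to no-enzyme and uninhibited controls.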
AMA1-RON2 inh – AMA1-RON2 (P. falciparum) interaction inhibition; AlphaScreen AMA1-biotinylated RON2 peptide binding; Potency, µM (doses to about 58.2 µM), without a hit: at the highest dose activity change, negative = inhibition, hits mostly inhibitors; hit rate 0.2% among 360,000;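 note: 0% = vehicle wells and -100% = peptide control; nearly all actives have a fitted effect of over 45% in size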
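AMA1 (3D7) with his tag at 25 nM final met compounds first, then biotinylated RON2 peptide at 25 nM; detection used donor plus acceptor beads, 10 µg/mL apiece, read by AlphaScreen after 30 min at room temperature.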
Sm TGR block – blocks Schistosoma mansoni thioredoxin glutathione reductase | Q962Y6 | purified TGR, DTNB reduction, TNB absorbance 405 nm | Potency, µM (series often up to 114 µM), for the others: top-dose activity change, negative = inhibition, most hits filed as inhibitors | hit rate 3% among 360,000; note: nearly all actives have a fitted effect of over 60% in size
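First, TGR (20 nM dispensed) and NADPH were mixed with compound. Second, a 15 min room-temperature incubation followed. Third, further NADPH and then DTNB were added to start the reaction. Finally, TNB absorbance was monitored kinetically.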
RE007 growth inh – less growth of the S. pombe RE007 Vpr strain. S. pombe RE007 Vpr strain, BacTiter-Glo ATP luminescence, 24 h. Potency, µM (top dose mostly 92.2 µM), for inactives: at the highest dose activity change, negative = less growth, most hits filed as inhibitors. hit rate 0.21% among 360,000; active = well fitted falling curve with a large enough effect; inconclusive = small, poorly fitted or top-dose-only effect; inactive = no such curve, though single readings can be large or run the other way; note: nearly all actives have a fitted effect of over 50% in size
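Fission yeast RE007 carrying one integrated HIV-1 vpr copy, seeded at OD 0.01 in PMG+AL medium with 23 nL pinned compound. Grown 24 h at 30 degrees; viability read by BacTiter-Glo luminescence after 5 min.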
TbPYK inhibitor – T. brucei pyruvate kinase inhibition | Q57TT1 | TbPYK enzyme, Kinase-Glo Plus ATP luminescence, 45 min | Potency, µM (top dose mostly 76.8 µM), inactives show at the highest dose activity, negative = inhibition, actives largely listed as inhibitors | hit rate 0.12% among 410,000; note: nearly all actives have a fitted effect of over 50% in size
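Activity of T. brucei pyruvate kinase was followed by Kinase-Glo Plus luminescence after the enzyme reacted 45 min at room temperature with 130 uM ADP (final) and substrate. Test compounds were added before ADP at multiple concentrations.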
The depositor's hits bear a star; [ ] = dose if it differs, or a comment. Unless noted, calls come from the whole dose curve; as a rule, active = well fitted curve in the direction sought with a large enough effect; inconclusive = small, poorly fitted or top-dose-only effect, or another doubt; inactive = no such curve, though single readings can be large; an effect the other way counts as inactive or inconclusive. Unless noted, % is set by controls: 0 for no effect and ±100 for the full control effect; potency is the fitted concentration of half-maximal effect.

For N=c1sccn1CC(=O)Nc1ccc(Cl)cc1[N+](=O)[O-] the results were LmPK inhibitor 0%, AMA1-RON2 inh -16%, Sm TGR block 40µM*, RE007 growth inh -25% and TbPYK inhibitor -5%.
N#C/C(=C/c1ccc(N2CCOCC2)o1)C(=O)NC1CCCCC1 was read as LmPK inhibitor 3%, AMA1-RON2 inh 10%, Sm TGR block 32µM*, RE007 growth inh 8% and TbPYK inhibitor -8%.
COc1cccc(NC(=O)Cn2c(=O)n(CCc3ccccc3)c(=O)c3c4c(sc32)CN(C(C)=O)CC4)c1 was read as Sm TGR block 0% and TbPYK inhibitor -7%.
Screening CCOc1ccc(Cc2nccc3cc(OCC)c(OCC)cc23)cc1OCC returned TbPYK inhibitor -3%[33.2 µM].
CC(=O)NC(=S)Nc1ccc(NC(=S)NC(=O)/C=C/c2ccco2)cc1 was read as LmPK inhibitor 1%, AMA1-RON2 inh 7%, Sm TGR block 18µM*, RE007 growth inh -6% and TbPYK inhibitor -5%.
N#Cc1c(SCC(=O)Nc2nc3ccccc3s2)sc2c(O)cc(=O)[nH]c12 was read as AMA1-RON2 inh inconclusive, Sm TGR block -36%, RE007 growth inh -9% and TbPYK inhibitor -17%.
`Nc1ccc2ccccc2c1N=Nc1ccccc1` gave AMA1-RON2 inh 18µM*, RE007 growth inh inconclusive and TbPYK inhibitor -4%.
Cc1ccc(NC(=O)/C=C\C(=O)N(c2ccc(C(C)C)cc2)C(C(=O)NCc2ccco2)c2ccc(Cl)cc2)cc1 (stereo not drawn) was read as Sm TGR block inconclusive and TbPYK inhibitor -3%.
O=C(NCc1ccccc1Cl)c1cc(=O)[nH]c2ccccc12 was read as LmPK inhibitor -12%, AMA1-RON2 inh -25%, Sm TGR block 50µM*, RE007 growth inh -16% and TbPYK inhibitor -7%.
Screening Cc1ccc(-c2cc3nc(C)cc(NCc4ccco4)n3n2)cc1 returned LmPK inhibitor 28µM*, AMA1-RON2 inh 9%, Sm TGR block -33%, RE007 growth inh inconclusive and TbPYK inhibitor 1%.
N#C/C(=C\c1ccc(N2CCOCC2)o1)C(=O)Nc1ccc(O)cc1 was read as LmPK inhibitor 4%, AMA1-RON2 inh -24%, RE007 growth inh 8% and TbPYK inhibitor -3%.
For CNc1ccc(Br)cc(C(=O)/C=C/c2ccc(OC)cc2OC)c1=O the results were LmPK inhibitor 1%, AMA1-RON2 inh -24%, Sm TGR block inconclusive, RE007 growth inh -16% and TbPYK inhibitor -18%.
O=[N+]([O-])c1ccc(O)c2ncccc12 was read as LmPK inhibitor -1%, AMA1-RON2 inh -57%, Sm TGR block inconclusive, RE007 growth inh -10% and TbPYK inhibitor 3%.
CCCCCCSC1=C(C#N)C(c2ccc(C)o2)CC(=O)N1 (stereo not drawn) was read as LmPK inhibitor 8%, AMA1-RON2 inh -1%, Sm TGR block 45µM*, RE007 growth inh -9% and TbPYK inhibitor -10%.
Screening COc1ccc(C(=O)c2cn(Cc3cccc(C)c3)c3cc4c(cc3c2=O)OCCO4)cc1OC returned Sm TGR block 7% and TbPYK inhibitor -5%.
COc1ccccc1N(C(C)=O)C1=C(Cl)C(=O)c2ccccc2C1=O was read as AMA1-RON2 inh 13µM*, RE007 growth inh 13µM* and TbPYK inhibitor inconclusive.
`Cc1ccc(C(c2c(O)cc(C)n(Cc3ccco3)c2=O)N2CCC(C)CC2)cc1` (stereo not drawn) gave Sm TGR block 10µM* and TbPYK inhibitor -3%.
Screening Cc1csc(NC(=O)c2cccc(C)c2C)n1 returned LmPK inhibitor -5%, AMA1-RON2 inh -6%, Sm TGR block 0%, RE007 growth inh 0% and TbPYK inhibitor -9%.
For CCC1(C)Cc2c(sc(NC(=S)NC(=O)c3ccccc3)c2C#N)CO1 (stereo not drawn) the results were LmPK inhibitor 4%, AMA1-RON2 inh 2%, Sm TGR block inconclusive, RE007 growth inh 2% and TbPYK inhibitor 0%.
For CCOC(=O)CNC(=O)c1cc2c(=O)n3cccc(C)c3nc2n1C the results were Sm TGR block -6% and TbPYK inhibitor 2%.
`Cc1ccc(S(=O)(=O)c2nc(-c3ccc(Cl)cc3)oc2N2CCCCCC2)cc1` gave Sm TGR block 40µM* and TbPYK inhibitor 10%.
For CCCCN1C(=O)CC(Sc2ncccc2C(=O)O)C1=O (stereo not drawn) the results were LmPK inhibitor 2%, AMA1-RON2 inh 17%, RE007 growth inh 12% and TbPYK inhibitor -6%.
`O=C(c1ccco1)N(Cc1ccc(Cl)cc1)Cc1ccco1` gave LmPK inhibitor -12%, AMA1-RON2 inh 1%, Sm TGR block -3%, RE007 growth inh 11% and TbPYK inhibitor -8%.
For c1ccc(-c2noc(-c3ccncc3)n2)nc1 the results were LmPK inhibitor 13µM*, AMA1-RON2 inh 3%, Sm TGR block -10%, RE007 growth inh inconclusive and TbPYK inhibitor inconclusive.
`O=C(Nc1ccc2c(c1)OCO2)c1noc2c1CCCCC2` gave LmPK inhibitor -19%, AMA1-RON2 inh -9%, Sm TGR block -29%, RE007 growth inh inconclusive and TbPYK inhibitor 3%.
`O=C(c1cccs1)N1CCCc2cc(NS(=O)(=O)c3ccc(F)cc3)ccc21` gave Sm TGR block 1% and TbPYK inhibitor 1%.
Screening NS(=O)(=O)c1cccc(NC(=O)CCCNC(=O)c2ccc(Cl)cc2)c1 returned LmPK inhibitor -1%, AMA1-RON2 inh 38%, Sm TGR block 1%, RE007 growth inh 4% and TbPYK inhibitor -1%.
For CN(C)Cc1cc(O)c(CN(C)C)cc1O the results were LmPK inhibitor -4%, AMA1-RON2 inh inconclusive, Sm TGR block 2.5µM*, RE007 growth inh -10% and TbPYK inhibitor -26%.
`Cc1ccc(-c2cc(C(=O)Nc3nccs3)c3ccccc3n2)c(C)c1` gave LmPK inhibitor -1%, AMA1-RON2 inh 8%[2.32 µM], Sm TGR block -11%, RE007 growth inh -10% and TbPYK inhibitor 3%.
Screening CCOc1ccc2[nH]c(=O)c(C(c3nnnn3Cc3ccco3)N3CCCC(C)C3)cc2c1 (stereo not drawn) returned LmPK inhibitor 2%, AMA1-RON2 inh -8%, Sm TGR block 11µM*, RE007 growth inh -6% and TbPYK inhibitor -22%.
`CC(=O)OCC1=C(C(=O)O)N2C(=O)C(NC(=O)Cc3ccccc3)C2SC1` (stereo not drawn) gave TbPYK inhibitor 3%.
